Binding signal data for one sequence are collected here from article PMC7862700, “An all-to-all approach to the identification of sequence-specific readers for epigenetic DNA modifications on cytosine”.

Experiment in all cases: DAPPL (digital affinity profiling via proximity ligation, sequencing); 10 mM Tris-HCl pH 7.5, 50 mM NaCl, 1 mM DTT, 4% glycerol, room temperature, 30 min; GST-TFs on glutathione beads, 16-mer random dsDNA library, 0.1% formaldehyde crosslink after washing; high values mean tight binding
The target of one test is T1, FEV (Homo sapiens, UniProt Q99581 1-238).
T1 sequence: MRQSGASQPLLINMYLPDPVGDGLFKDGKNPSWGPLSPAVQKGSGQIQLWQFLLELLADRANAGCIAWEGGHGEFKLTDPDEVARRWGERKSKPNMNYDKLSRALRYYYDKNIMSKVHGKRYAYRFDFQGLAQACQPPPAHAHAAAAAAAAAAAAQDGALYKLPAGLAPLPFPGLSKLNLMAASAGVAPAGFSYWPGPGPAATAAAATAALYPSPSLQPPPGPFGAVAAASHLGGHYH
The note with it: protein: recombinant; tags: N-terminal GST; dsDNA, one strand shown. A digest of the protocol:
(§1)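 Binding signal is each hexamer's read frequency for a factor divided by its frequency in the tag-only sample. The factors were GST-fused human transcription factors from yeast, captured on glutathione beads, DNA-barcoded and pooled with that sample. Pools were incubated with 200 nmole of a random double-stranded 16-mer DNA library in Tris/NaCl/DTT/glycerol buffer at room temperature for 30 min, then washed, crosslinked with 0.1% formaldehyde, proximity-ligated with BsaI/T4 ligase (1 h, 37 °C), PCR-amplified and sequenced on an Illumina NextSeq500.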

The target in a further test is ETV5 (Homo sapiens, UniProt P41161 1-510). The note with it: protein: recombinant; tags: N-terminal GST; dsDNA, one strand shown. A digest of the protocol:
as §1

The next test concerns the target HSF1 (Homo sapiens, UniProt Q00613 1-529). The note with it: protein: recombinant; tags: N-terminal GST; chain copies: 3; dsDNA, one strand shown. A digest of the protocol:
as §1

For the next test, the target named is T2, SPIC (Homo sapiens, UniProt Q8N5J4 1-248).
T2 sequence: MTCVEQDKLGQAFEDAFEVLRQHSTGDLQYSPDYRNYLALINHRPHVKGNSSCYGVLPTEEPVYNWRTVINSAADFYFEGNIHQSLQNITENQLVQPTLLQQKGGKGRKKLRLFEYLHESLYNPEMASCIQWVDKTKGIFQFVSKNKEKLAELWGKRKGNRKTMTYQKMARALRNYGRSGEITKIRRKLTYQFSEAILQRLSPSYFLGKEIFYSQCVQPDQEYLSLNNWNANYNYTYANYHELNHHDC
The note with it: protein: recombinant; tags: N-terminal GST; dsDNA, one strand shown. An outline of the steps: as §1

For another test, the target named is ELF4 (Homo sapiens, UniProt Q99607 1-663). The note with it: protein: recombinant; tags: N-terminal GST; dsDNA, one strand shown. A digest of the protocol:
as §1

In another test the target is T3, ELK4 (Homo sapiens, UniProt P28324-2 1-405).
T3 sequence: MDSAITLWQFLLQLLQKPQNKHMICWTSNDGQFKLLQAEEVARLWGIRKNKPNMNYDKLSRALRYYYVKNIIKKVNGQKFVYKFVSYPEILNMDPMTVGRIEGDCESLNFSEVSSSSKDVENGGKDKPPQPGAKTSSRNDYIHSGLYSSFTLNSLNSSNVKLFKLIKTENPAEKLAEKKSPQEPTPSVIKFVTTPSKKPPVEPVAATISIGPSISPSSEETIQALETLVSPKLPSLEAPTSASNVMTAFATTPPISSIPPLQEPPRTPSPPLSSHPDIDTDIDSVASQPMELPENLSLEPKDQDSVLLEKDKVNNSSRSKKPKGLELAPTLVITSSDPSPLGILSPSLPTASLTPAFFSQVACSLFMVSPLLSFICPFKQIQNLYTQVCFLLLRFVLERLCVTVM
The note with it: protein: recombinant; tags: N-terminal GST; dsDNA, one strand shown. A digest of the protocol: as §1

Another test addresses T4, ETV2 (Homo sapiens, UniProt O00321 1-342).
T4 sequence: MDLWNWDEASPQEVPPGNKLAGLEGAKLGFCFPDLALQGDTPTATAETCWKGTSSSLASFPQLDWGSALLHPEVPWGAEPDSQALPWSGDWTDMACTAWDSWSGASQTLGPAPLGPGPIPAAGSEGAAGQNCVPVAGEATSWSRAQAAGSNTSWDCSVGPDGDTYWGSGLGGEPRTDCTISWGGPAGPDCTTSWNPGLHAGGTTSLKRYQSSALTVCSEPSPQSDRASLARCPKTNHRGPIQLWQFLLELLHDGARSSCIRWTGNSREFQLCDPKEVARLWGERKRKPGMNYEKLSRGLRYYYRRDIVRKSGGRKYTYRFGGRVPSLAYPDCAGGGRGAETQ
The note with it: protein: recombinant; tags: N-terminal GST; dsDNA, one strand shown. A digest of the protocol:
as §1

Another test has as its target T5, ELF3 (Homo sapiens, UniProt P78545 1-371).
T5 sequence: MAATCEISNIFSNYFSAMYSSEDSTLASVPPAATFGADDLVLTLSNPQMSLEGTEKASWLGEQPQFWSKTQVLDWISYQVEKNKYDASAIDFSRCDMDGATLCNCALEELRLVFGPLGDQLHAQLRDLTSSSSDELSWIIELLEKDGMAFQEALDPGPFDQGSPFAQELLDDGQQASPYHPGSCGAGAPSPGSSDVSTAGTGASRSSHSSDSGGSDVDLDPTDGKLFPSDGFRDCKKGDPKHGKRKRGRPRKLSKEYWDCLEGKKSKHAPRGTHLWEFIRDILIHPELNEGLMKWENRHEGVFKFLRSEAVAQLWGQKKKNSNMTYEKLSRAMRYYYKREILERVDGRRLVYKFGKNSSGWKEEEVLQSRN
The note with it: protein: recombinant; tags: N-terminal GST; dsDNA, one strand shown. A digest of the protocol:
as §1

The next test has as its target CRX (Homo sapiens, UniProt O43186 1-299). The note with it: protein: recombinant; tags: N-terminal GST; dsDNA, one strand shown. An outline of the steps: as §1
The target in the next test is ETV1 (Homo sapiens, UniProt P50549 1-477). The note with it: protein: recombinant; tags: N-terminal GST; dsDNA, one strand shown. An outline of the steps:
as §1

The next test addresses T6, ERF (Homo sapiens, UniProt P50548 1-548).
T6 sequence: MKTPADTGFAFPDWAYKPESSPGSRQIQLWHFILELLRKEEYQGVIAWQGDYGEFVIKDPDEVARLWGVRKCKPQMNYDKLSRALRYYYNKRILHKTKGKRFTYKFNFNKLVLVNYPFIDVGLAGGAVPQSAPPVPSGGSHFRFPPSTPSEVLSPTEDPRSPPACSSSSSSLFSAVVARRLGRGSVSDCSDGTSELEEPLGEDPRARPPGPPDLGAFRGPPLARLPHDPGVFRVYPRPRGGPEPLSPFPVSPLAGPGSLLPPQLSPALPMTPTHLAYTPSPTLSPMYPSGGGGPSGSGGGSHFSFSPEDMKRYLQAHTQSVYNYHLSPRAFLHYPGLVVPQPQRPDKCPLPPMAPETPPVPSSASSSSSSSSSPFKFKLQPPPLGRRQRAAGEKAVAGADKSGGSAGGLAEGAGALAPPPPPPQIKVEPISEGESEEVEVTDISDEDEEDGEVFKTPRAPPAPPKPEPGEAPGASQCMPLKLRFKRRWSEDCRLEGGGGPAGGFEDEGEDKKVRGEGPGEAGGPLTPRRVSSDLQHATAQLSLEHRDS
The note with it: protein: recombinant; tags: N-terminal GST; dsDNA, one strand shown. An outline of the steps: as §1

In another test the target is T7, ETV3L (Homo sapiens, UniProt Q6ZN32 1-361).
T7 sequence: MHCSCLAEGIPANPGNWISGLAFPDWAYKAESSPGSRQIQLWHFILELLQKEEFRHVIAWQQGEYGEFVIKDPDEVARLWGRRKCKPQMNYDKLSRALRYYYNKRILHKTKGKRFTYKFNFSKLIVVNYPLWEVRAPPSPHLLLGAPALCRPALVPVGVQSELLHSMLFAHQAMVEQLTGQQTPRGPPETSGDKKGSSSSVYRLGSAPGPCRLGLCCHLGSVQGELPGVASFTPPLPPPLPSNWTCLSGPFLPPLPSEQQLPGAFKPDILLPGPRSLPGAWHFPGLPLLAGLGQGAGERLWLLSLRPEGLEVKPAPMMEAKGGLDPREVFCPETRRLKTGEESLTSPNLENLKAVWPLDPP
The note with it: protein: recombinant; tags: N-terminal GST; dsDNA, one strand shown. An outline of the steps:
as §1

In another test the target is T8, ETS2 (Homo sapiens, UniProt P15036 1-469).
T8 sequence: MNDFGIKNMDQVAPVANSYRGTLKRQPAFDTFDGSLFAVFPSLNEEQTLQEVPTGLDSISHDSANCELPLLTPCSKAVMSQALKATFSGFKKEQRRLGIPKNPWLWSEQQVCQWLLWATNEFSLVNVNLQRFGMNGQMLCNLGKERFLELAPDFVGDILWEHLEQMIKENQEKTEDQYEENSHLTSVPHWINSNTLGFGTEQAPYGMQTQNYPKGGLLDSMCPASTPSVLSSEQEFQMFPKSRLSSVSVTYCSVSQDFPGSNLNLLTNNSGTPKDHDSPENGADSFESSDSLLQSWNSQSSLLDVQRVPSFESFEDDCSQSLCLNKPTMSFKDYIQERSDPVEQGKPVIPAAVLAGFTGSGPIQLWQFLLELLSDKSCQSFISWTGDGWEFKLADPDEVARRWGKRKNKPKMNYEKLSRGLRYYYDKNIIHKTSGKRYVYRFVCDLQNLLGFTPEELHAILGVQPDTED
The note with it: protein: recombinant; tags: N-terminal GST; dsDNA, one strand shown. A digest of the protocol:
as §1

The next test has as its target T9, SPDEF (Homo sapiens, UniProt O95238 1-335).
T9 sequence: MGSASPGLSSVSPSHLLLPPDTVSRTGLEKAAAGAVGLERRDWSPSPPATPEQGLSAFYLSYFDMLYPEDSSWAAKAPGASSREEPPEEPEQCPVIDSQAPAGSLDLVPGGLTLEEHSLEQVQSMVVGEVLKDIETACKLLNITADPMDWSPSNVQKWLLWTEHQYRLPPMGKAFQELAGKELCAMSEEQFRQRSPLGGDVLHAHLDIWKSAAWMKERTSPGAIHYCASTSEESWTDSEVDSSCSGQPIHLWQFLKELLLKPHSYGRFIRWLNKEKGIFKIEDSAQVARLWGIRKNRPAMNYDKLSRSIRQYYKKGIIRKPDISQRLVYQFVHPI
The note with it: protein: recombinant; tags: N-terminal GST; dsDNA, one strand shown. An outline of the steps: as §1

A further test addresses T10, ETV7 (Homo sapiens, UniProt Q9Y603 1-341).
T10 sequence: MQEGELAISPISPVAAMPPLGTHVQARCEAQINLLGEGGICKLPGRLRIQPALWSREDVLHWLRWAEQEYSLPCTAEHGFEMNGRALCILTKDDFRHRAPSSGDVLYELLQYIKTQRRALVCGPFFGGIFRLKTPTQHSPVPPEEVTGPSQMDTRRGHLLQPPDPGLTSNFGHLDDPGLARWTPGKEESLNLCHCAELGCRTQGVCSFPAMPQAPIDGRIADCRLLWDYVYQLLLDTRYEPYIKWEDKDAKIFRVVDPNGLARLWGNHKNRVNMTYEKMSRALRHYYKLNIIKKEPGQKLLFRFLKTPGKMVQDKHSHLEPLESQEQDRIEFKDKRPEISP
The note with it: protein: recombinant; tags: N-terminal GST; dsDNA, one strand shown. An outline of the steps:
as §1

The next test addresses T11, ELF5 (Homo sapiens, UniProt Q9UKW6-2 1-255).
T11 sequence: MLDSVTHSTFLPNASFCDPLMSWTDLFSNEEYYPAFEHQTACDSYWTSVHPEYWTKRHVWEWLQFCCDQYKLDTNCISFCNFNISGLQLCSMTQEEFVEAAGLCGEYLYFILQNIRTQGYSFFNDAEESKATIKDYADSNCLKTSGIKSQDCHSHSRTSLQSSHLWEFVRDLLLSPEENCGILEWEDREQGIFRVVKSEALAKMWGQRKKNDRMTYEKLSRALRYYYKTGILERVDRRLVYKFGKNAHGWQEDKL
The note with it: protein: recombinant; tags: N-terminal GST; dsDNA, one strand shown. An outline of the steps: as §1

For another test, the target named is T12, ETV3 (Homo sapiens, UniProt P41162-2 1-143).
T12 sequence: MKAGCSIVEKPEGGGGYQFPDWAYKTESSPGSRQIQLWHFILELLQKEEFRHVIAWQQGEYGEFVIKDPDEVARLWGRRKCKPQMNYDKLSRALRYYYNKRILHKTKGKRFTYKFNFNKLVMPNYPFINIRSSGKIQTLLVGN
The note with it: protein: recombinant; tags: N-terminal GST; dsDNA, one strand shown. A digest of the protocol:
as §1

A further test concerns the target ETV6 (Homo sapiens, UniProt P41212 1-452). The note with it: protein: recombinant; tags: N-terminal GST; dsDNA, one strand shown. A digest of the protocol: as §1

Chain of HSF1 (Q00613 whole entry): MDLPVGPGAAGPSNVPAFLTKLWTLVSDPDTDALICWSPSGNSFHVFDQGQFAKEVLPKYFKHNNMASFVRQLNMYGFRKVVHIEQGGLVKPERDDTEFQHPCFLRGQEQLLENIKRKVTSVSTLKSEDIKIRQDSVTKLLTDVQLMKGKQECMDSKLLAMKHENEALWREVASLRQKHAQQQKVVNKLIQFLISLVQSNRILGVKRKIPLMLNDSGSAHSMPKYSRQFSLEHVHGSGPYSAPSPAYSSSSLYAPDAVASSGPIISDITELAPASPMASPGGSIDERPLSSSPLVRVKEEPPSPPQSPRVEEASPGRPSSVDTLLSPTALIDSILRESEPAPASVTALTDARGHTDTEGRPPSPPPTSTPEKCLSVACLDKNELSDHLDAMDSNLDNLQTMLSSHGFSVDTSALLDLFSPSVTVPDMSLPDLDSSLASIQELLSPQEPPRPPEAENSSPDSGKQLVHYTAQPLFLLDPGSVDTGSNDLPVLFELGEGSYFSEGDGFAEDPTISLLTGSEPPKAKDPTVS
Chain of ETV1 (P50549 whole entry): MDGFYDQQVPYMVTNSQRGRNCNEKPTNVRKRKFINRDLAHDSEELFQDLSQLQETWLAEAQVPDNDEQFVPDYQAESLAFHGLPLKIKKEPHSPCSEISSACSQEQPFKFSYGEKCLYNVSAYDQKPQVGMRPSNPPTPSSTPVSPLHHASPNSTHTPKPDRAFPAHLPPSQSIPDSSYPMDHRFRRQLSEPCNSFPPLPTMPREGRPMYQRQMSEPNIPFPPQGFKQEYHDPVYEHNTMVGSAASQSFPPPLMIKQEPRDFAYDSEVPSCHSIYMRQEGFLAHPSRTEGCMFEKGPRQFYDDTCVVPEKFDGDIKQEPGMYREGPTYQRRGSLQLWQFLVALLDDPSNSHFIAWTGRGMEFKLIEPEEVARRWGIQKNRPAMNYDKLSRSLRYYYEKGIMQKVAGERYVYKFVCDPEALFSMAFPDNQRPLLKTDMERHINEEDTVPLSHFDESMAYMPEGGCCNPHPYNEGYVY
Chain of CRX (O43186 whole entry): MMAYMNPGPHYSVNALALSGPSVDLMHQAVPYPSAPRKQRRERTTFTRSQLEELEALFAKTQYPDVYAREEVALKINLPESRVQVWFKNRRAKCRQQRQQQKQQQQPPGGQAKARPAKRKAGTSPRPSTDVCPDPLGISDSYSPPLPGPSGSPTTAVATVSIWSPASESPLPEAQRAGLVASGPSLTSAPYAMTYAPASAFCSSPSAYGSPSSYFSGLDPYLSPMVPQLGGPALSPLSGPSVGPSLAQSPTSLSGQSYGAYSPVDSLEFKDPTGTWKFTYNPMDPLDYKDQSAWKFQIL
Chain of ETV6 (P41212 whole entry): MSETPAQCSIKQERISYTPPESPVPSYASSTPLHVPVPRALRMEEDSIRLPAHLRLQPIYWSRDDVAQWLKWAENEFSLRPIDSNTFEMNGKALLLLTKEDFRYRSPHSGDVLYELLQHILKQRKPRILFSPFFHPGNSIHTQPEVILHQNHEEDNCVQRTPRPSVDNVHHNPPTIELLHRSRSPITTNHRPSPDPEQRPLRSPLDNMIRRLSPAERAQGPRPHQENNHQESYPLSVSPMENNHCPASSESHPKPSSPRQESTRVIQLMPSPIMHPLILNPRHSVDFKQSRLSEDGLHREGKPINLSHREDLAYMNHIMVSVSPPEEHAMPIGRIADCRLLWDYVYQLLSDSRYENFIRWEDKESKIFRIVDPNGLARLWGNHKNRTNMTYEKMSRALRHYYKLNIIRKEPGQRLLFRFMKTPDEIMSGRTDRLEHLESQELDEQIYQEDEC
Chain of ELF4 (Q99607 whole entry): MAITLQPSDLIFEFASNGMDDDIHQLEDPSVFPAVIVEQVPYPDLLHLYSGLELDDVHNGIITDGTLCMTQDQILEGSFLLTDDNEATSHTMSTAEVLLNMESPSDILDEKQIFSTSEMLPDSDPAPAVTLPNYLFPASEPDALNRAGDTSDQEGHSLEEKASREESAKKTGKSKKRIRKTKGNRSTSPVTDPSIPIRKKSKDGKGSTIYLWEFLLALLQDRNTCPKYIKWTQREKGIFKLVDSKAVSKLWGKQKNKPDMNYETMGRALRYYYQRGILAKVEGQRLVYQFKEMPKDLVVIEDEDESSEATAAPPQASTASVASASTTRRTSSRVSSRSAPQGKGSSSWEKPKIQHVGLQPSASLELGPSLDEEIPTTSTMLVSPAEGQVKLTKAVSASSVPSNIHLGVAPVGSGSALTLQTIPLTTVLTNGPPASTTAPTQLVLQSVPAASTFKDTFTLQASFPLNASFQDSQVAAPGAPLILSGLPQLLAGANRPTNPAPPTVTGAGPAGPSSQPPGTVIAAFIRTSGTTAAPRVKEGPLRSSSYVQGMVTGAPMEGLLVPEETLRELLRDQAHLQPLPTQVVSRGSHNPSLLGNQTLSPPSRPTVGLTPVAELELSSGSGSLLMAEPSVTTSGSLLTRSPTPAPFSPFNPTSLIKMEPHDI
Chain of ETV5 (P41161 whole entry): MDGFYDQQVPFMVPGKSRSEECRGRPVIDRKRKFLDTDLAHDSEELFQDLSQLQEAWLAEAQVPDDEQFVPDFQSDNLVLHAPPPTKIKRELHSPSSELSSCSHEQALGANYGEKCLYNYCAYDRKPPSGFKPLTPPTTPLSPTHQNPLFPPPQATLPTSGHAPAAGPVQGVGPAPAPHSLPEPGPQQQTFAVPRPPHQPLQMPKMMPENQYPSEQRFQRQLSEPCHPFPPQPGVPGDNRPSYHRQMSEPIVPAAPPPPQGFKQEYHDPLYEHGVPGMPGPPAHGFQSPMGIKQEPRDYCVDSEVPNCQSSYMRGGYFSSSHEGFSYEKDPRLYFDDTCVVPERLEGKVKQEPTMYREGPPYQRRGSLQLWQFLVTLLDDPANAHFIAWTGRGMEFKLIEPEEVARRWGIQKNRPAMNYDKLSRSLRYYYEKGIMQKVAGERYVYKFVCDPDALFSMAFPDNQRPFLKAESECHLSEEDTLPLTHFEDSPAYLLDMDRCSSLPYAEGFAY

On to ACCTAA, for which the binding signal with FEV was 1.12 fold enrichment (6-mer frequency, TF over GST control); in the test with ETV5 it was 1.22 fold enrichment (6-mer frequency, TF over GST control); with HSF1, 1.21 fold enrichment (6-mer frequency, TF over GST control); with SPIC, 1.21 fold enrichment (6-mer frequency, TF over GST control); with ELF4, 1.27 fold enrichment (6-mer frequency, TF over GST control); with ELK4, 1.13 fold enrichment (6-mer frequency, TF over GST control). In addition, the binding signal was 1.17 fold enrichment (6-mer frequency, TF over GST control) with ETV2; 1.2 fold enrichment (6-mer frequency, TF over GST control) with ELF3; 1.57 fold enrichment (6-mer frequency, TF over GST control) in the test with CRX; 1.18 fold enrichment (6-mer frequency, TF over GST control) with ETV1; 1.17 fold enrichment (6-mer frequency, TF over GST control) with ERF; 1.18 fold enrichment (6-mer frequency, TF over GST control) with ETV3L. The binding signal in the test with ETS2 is 1.17 fold enrichment (6-mer frequency, TF over GST control); with SPDEF it was 1.19 fold enrichment (6-mer frequency, TF over GST control); with ETV7, 1.18 fold enrichment (6-mer frequency, TF over GST control); in the test with ELF5, 1.14 fold enrichment (6-mer frequency, TF over GST control); with ETV3 it was 1.03 fold enrichment (6-mer frequency, TF over GST control); with ETV6, 1.18 fold enrichment (6-mer frequency, TF over GST control).
